Measured values from article PMC5540273 (PLoS ONE, 2017).
pKd: −log10 of the molar value.

The molecules below were run on TGFBR1.
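Further: kd values determined as follow-up on hits from a single-replicate KINOMEscan panel screen.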

Structure (SMILES)	pKd
Cl.c1ccc(-c2n[nH]cc2-c2ccnc(-c3ccc(CN4CCOCC4)cc3)c2)nc1 [GW776245]	6.82
Cc1cccc(-c2nc(C)cc(Nc3ccncc3)n2)n1 [GSK257997]	6.70
Cc1ccc(-c2cc(-c3c[nH]nc3-c3ccccn3)ccn2)cc1 [GW684088]	6.59

The molecules below were run on TGFBR2.

Structure (SMILES)	pKd
Cl.c1ccc(-c2n[nH]cc2-c2ccnc(-c3ccc(CN4CCOCC4)cc3)c2)nc1 [GW776245]	6.68
Cc1csc(-c2nc(Nc3ccncc3)c3ccccc3n2)n1 [GW869640]	6.60
Cc1cccc(-c2nc(Nc3ccncc3)c3ccccc3n2)n1 [GW855857]	6.54
